# Assay results from PubChem BioAssay AID1159580 (chemical genetic matrix, 2015).
# In all, about 5,500 compounds went through this assay and about 2,000 (36%) were called active. Roughly 18% stayed inconclusive and do not appear here. The list shows a part of the results. Values without a mark were called inactive. Rule as the data show it: active = normalized growth mostly below about 0.91 (no sharp cut-off); inconclusive = no clear call, values can overlap the other calls; inactive = mostly above about 0.92.
# Experiment: chemical genetic growth profiling, strain panel (AID 1159580);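 also: tested at 20 µM; growth read once vehicle control cultures reached saturation at 30 °C; 1 = growth at the plate median or of vehicle wells; lower values mean less growth of the strain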
# Conditions: growth OD
compound,measurement,setting,value
CC(=O)O[C@H]1CC[C@@]2(C)C(C[C@@H](OC(C)=O)[C@]3(C)C2CC[C@@]2(C)[C@H](c4ccoc4)OC(=O)[C@H]4O[C@]423)C1(C)C (stereo partly drawn),normalized growth,"S. cerevisiae deletion strains, locus YJL187C, strain SWE1, active compounds read low",1
same,normalized growth,"S. cerevisiae deletion strains, locus YJR066W, strain TOR1, active compounds read low",0.997
same,normalized growth,"S. cerevisiae deletion strains, locus YKL009W, strain mrt4, active compounds read low",1.47 [resistant] (active)
same,normalized growth,"S. cerevisiae deletion strains, locus YKL068W, active compounds read low",1
same,normalized growth,"S. cerevisiae deletion strains, locus YKL085W, strain MDH1 (second series), active compounds read low",1.04
same,normalized growth,"S. cerevisiae deletion strains, locus YKL085W, strain MDH1, active compounds read low",1.04
same,normalized growth,"S. cerevisiae deletion strains, locus YKL160W, strain elf1, active compounds read low",1.02
same,normalized growth,"S. cerevisiae deletion strains, locus YKL190W, strain CNB1, active compounds read low",1
same,normalized growth,"S. cerevisiae deletion strains, locus YKR001C, strain vps1, active compounds read low",1
same,normalized growth,"S. cerevisiae deletion strains, locus YKR026C, strain gcn3, active compounds read low",0.971
same,normalized growth,"S. cerevisiae deletion strains, locus YKR091W, strain srl3, active compounds read low",0.991
same,normalized growth,"S. cerevisiae deletion strains, locus YLL001W, strain dnm1, active compounds read low",0.988
same,normalized growth,"S. cerevisiae deletion strains, locus YLL026W, active compounds read low",0.995
same,normalized growth,"S. cerevisiae deletion strains, locus YLL041C, strain sdh2, active compounds read low",0.987
same,normalized growth,"S. cerevisiae deletion strains, locus YLR027C, strain aat2, active compounds read low",1
same,normalized growth,"S. cerevisiae deletion strains, locus YLR039C, strain RIC1, active compounds read low",1.01
same,normalized growth,"S. cerevisiae deletion strains, locus YLR058C, strain SHM2, active compounds read low",1.01
same,normalized growth,"S. cerevisiae deletion strains, locus YLR102C, strain apc9, active compounds read low",1.02
same,normalized growth,"S. cerevisiae deletion strains, locus YLR113W, strain HOG1, active compounds read low",0.991
same,normalized growth,"S. cerevisiae deletion strains, locus YLR221C, strain rsa3, active compounds read low",1.01
same,normalized growth,"S. cerevisiae deletion strains, locus YLR258W, strain gsy2, active compounds read low",0.994
same,normalized growth,"S. cerevisiae deletion strains, locus YLR262C, strain YPT6 (second series), active compounds read low",1.05
same,normalized growth,"S. cerevisiae deletion strains, locus YLR262C, strain YPT6, active compounds read low",1.1
same,normalized growth,"S. cerevisiae deletion strains, locus YLR268W, strain sec22, active compounds read low",0.999
same,normalized growth,"S. cerevisiae deletion strains, locus YLR320W, strain mms22, active compounds read low",1.01
same,normalized growth,"S. cerevisiae deletion strains, locus YLR330W, strain CHS5, active compounds read low",1.01
same,normalized growth,"S. cerevisiae deletion strains, locus YLR342W, strain FKS1, active compounds read low",0.994
same,normalized growth,"S. cerevisiae deletion strains, locus YLR357W, strain rsc2, active compounds read low",0.951
same,normalized growth,"S. cerevisiae deletion strains, locus YLR370C, strain arc18, active compounds read low",0.996
same,normalized growth,"S. cerevisiae deletion strains, locus YLR371W, strain rom2, active compounds read low",1.01
same,normalized growth,"S. cerevisiae deletion strains, locus YLR384C, strain iki3, active compounds read low",1
same,normalized growth,"S. cerevisiae deletion strains, locus YLR418C, strain cdc73, active compounds read low",1.06
same,normalized growth,"S. cerevisiae deletion strains, locus YML016C, strain PPZ1, active compounds read low",1.02
same,normalized growth,"S. cerevisiae deletion strains, locus YML032C, strain rad52, active compounds read low",1.01
same,normalized growth,"S. cerevisiae deletion strains, locus YML120C, strain ndi1, active compounds read low",0.989
same,normalized growth,"S. cerevisiae deletion strains, locus YML124C, strain tub3, active compounds read low",1.01
same,normalized growth,"S. cerevisiae deletion strains, locus YMR058W, strain fet3, active compounds read low",1
same,normalized growth,"S. cerevisiae deletion strains, locus YMR078C, strain ctf18, active compounds read low",1.02
same,normalized growth,"S. cerevisiae deletion strains, locus YMR125W, strain sto1, active compounds read low",0.99
same,normalized growth,"S. cerevisiae deletion strains, locus YMR129W, active compounds read low",0.996
same,normalized growth,"S. cerevisiae deletion strains, locus YMR205C, strain PFK2, active compounds read low",0.968
same,normalized growth,"S. cerevisiae deletion strains, locus YMR223W, strain ubp8, active compounds read low",1.03
same,normalized growth,"S. cerevisiae deletion strains, locus YMR231W, strain pep5, active compounds read low",0.994
same,normalized growth,"S. cerevisiae deletion strains, locus YMR263W, strain SAP30, active compounds read low",1.02
same,normalized growth,"S. cerevisiae deletion strains, locus YMR307W, strain GAS1, active compounds read low",0.994
same,normalized growth,"S. cerevisiae deletion strains, locus YNL067W, strain RPL9B, active compounds read low",1.05
same,normalized growth,"S. cerevisiae deletion strains, locus YNL071W, strain lat1, active compounds read low",1
same,normalized growth,"S. cerevisiae deletion strains, locus YNL183C, strain NPR1, active compounds read low",1
same,normalized growth,"S. cerevisiae deletion strains, locus YNL209W, strain ssb2, active compounds read low",1
same,normalized growth,"S. cerevisiae deletion strains, locus YNL233W, strain BNI4, active compounds read low",1.05
same,normalized growth,"S. cerevisiae deletion strains, locus YNL248C, strain rpa49, active compounds read low",1.01
same,normalized growth,"S. cerevisiae deletion strains, locus YNL250W, strain rad50, active compounds read low",1.05
same,normalized growth,"S. cerevisiae deletion strains, locus YNL271C, strain bni1, active compounds read low",1.02
same,normalized growth,"S. cerevisiae deletion strains, locus YNL298W, strain CLA4, active compounds read low",1.01
same,normalized growth,"S. cerevisiae deletion strains, locus YNL307C, strain MCK1, active compounds read low",1.02
same,normalized growth,"S. cerevisiae deletion strains, locus YNL322C, strain KRE1 (second series), active compounds read low",0.997
same,normalized growth,"S. cerevisiae deletion strains, locus YNR049C, strain mso1, active compounds read low",0.985
same,normalized growth,"S. cerevisiae deletion strains, locus YNR052C, strain pop2, active compounds read low",1.03
same,normalized growth,"S. cerevisiae deletion strains, locus YOL006C, strain TOP1, active compounds read low",1.04
same,normalized growth,"S. cerevisiae deletion strains, locus YOL012C, strain htz1",0.707
same,normalized growth,"S. cerevisiae deletion strains, locus YOL147C, strain pex11, active compounds read low",1.01
same,normalized growth,"S. cerevisiae deletion strains, locus YOR001W, strain rrp6, active compounds read low",1.02
same,normalized growth,"S. cerevisiae deletion strains, locus YOR061W, strain CKA2, active compounds read low",1
same,normalized growth,"S. cerevisiae deletion strains, locus YOR069W, strain VPS5, active compounds read low",1.01
same,normalized growth,"S. cerevisiae deletion strains, locus YOR070C, strain gyp1, active compounds read low",0.997
same,normalized growth,"S. cerevisiae deletion strains, locus YOR080W, strain dia2, active compounds read low",0.996
same,normalized growth,"S. cerevisiae deletion strains, locus YOR083W, strain WHI5, active compounds read low",1.03
same,normalized growth,"S. cerevisiae deletion strains, locus YOR106W, strain vam3, active compounds read low",1.03
same,normalized growth,"S. cerevisiae deletion strains, locus YOR136W, strain idh2, active compounds read low",1.02
same,normalized growth,"S. cerevisiae deletion strains, locus YOR144C, strain elg1, active compounds read low",1.01
same,normalized growth,"S. cerevisiae deletion strains, locus YOR184W, strain ser1, active compounds read low",1
same,normalized growth,"S. cerevisiae deletion strains, locus YOR231W, strain MKK1, active compounds read low",1.02
same,normalized growth,"S. cerevisiae deletion strains, locus YOR265W, strain rbl2, active compounds read low",1
same,normalized growth,"S. cerevisiae deletion strains, locus YOR270C, strain vph1, active compounds read low",1.01
same,normalized growth,"S. cerevisiae deletion strains, locus YOR290C, strain snf2, active compounds read low",0.942
same,normalized growth,"S. cerevisiae deletion strains, locus YOR316C, strain cot1, active compounds read low",1.01
same,normalized growth,"S. cerevisiae deletion strains, locus YPL051W, strain arl3, active compounds read low",1.03
same,normalized growth,"S. cerevisiae deletion strains, locus YPL078C, strain atp4, active compounds read low",1.02
same,normalized growth,"S. cerevisiae deletion strains, locus YPL106C, strain sse1, active compounds read low",0.981
same,normalized growth,"S. cerevisiae deletion strains, locus YPL240C, strain hsp82, active compounds read low",1
same,normalized growth,"S. cerevisiae deletion strains, locus YPL241C, strain CIN2, active compounds read low",1
same,normalized growth,"S. cerevisiae deletion strains, locus YPL256C, strain CLN2, active compounds read low",1.05
same,normalized growth,"S. cerevisiae deletion strains, locus YPR119W, strain clb2, active compounds read low",1.01
same,normalized growth,"S. cerevisiae deletion strains, locus YPR141C, strain kar3, active compounds read low",1.02
same,normalized growth,"S. cerevisiae deletion strains, locus YPR163C, strain tif3, active compounds read low",1.02
same,normalized growth,"S. cerevisiae deletion strains, locus YPR167C, strain met16, active compounds read low",1.01
same,normalized growth,"S. cerevisiae deletion strains, strain wtn01, active compounds read low",1.02
same,normalized growth,"S. cerevisiae strains, strain wild type, active compounds read low",1.02
